FXIa single inh: inhibitors of human coagulation factor XIa. purified human FXIa, fluorogenic AMC substrate cleavage. inhibition, % at 10 µM. 33,000 tested, 0.3% active. AID 687;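 active = inhibition above 40% in the primary screen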
Target sequence (P03951 19-387 limits assumed): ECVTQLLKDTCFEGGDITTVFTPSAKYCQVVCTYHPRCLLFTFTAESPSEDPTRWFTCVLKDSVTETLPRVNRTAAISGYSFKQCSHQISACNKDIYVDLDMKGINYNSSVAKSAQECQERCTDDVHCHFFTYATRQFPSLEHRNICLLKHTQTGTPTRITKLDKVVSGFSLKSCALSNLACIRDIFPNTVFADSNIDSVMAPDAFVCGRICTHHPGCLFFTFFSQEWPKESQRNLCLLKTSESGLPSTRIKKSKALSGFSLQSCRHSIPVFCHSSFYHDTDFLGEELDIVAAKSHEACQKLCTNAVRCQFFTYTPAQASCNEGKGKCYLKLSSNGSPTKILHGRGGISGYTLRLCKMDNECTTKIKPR
Target sequence (P03951 388-625 limits assumed): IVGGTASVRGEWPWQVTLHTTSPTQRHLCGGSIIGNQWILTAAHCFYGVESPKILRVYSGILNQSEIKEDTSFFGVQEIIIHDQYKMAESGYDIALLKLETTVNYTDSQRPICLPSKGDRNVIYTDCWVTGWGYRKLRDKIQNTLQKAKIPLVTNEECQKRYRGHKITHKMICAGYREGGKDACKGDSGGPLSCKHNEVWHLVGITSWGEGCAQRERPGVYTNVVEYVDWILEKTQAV
FXIIa single: blocks human coagulation factor XIIa activity. 33,000 tested, 0.2% active. AID 701. inhibition, % at 10 µM. purified human FXIIa, AMC substrate fluorescence, 2 h; in the data active = inhibition above about 30%
Large screens that a line does not name were inactive. Only a selection was taken, and hits are over-represented in it overall.

CCC(=NCCCn1ccnc1)c1c(O)n(Cc2ccccc2)c(=O)[nH]c1=O	none
CCCCCCOc1ccc(CN2CCN(CC)CC2)cc1	none
CNCCCc1ccccc1	FXIa single inh 41

Source: PubChem
